Values joined by “and” are separate entries in the source; they are usually repeats but may differ in a detail not shown here. Identical values can stand only once. Hit rate of the full screen: of about 5,500 compounds, about 2,000 (36%) were called active. Another 18% or so got no clear call; they are omitted. Cut-off read from the data, not from the text of the source: active = normalized growth mostly below about 0.91 (no sharp cut-off); inconclusive = no clear call, values can overlap the other calls; inactive = mostly above about 0.92. The list shows a part of the results.
Assay: chemical genetic growth profiling, strain panel (AID 1159580);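 note: tested at 20 µM; growth read once vehicle control cultures reached saturation at 30 °C; 1 = growth at the plate median or of vehicle wells; lower values mean less growth of the strain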
Conditions: S. cerevisiae deletion strains, growth OD

Measured: normalized growth

O=C1c2ccccc2C(=O)c2c1ccc(O)c2O
inactive: locus YDR195W, strain ref2 0.892
active: locus YAL021C, strain ccr4, hits give low values 0.213 | locus YAL026C, strain drs2, hits give low values 0.273 | locus YAL030W, strain snc1, hits give low values 0.578 | locus YBL061C, strain skt5, hits give low values 0.44 | locus YBR009C, strain hhf1, hits give low values 0.532 | locus YBR021W, strain FUR4, hits give low values 0.671 | locus YBR023C, strain chs3, hits give low values 0.38 | locus YBR171W, strain sec66, hits give low values 0.681 | locus YBR229C, strain ROT2, hits give low values 0.399 | locus YBR231C, strain swc5, hits give low values 0.3 | locus YBR279W, strain paf1, hits give low values 0.512 | locus YCL011C, strain gbp2, hits give low values 0.501 | locus YCL016C, strain dcc1, hits give low values 0.564 | locus YCL029C, strain bik1, hits give low values 0.342 | locus YCL061C, strain MRC1, hits give low values 0.608 | locus YCL069W, strain vba3, hits give low values 0.52 | locus YCR088W, strain abp1, hits give low values 0.679 | locus YDL005C, strain med2, hits give low values 0.663 | locus YDL035C, strain GPR1, hits give low values 0.231 | locus YDL040C, strain nat1, hits give low values 0.703 | locus YDL074C, strain BRE1, hits give low values 0.178 | locus YDL101C, strain DUN1, hits give low values 0.235 | locus YDL185W, strain tfp1, hits give low values 0.816 | locus YDL192W, strain arf1, hits give low values 0.301 | locus YDR001C, strain nth1, hits give low values 0.722 | locus YDR069C, strain doa4, hits give low values 0.401 | locus YDR101C, strain arx1, hits give low values 0.549 | locus YDR137W, strain rgp1, hits give low values 0.261 | locus YDR159W, strain sac3, hits give low values 0.722 | locus YDR162C, strain NBP2, hits give low values 0.0628 | locus YDR297W, strain sur2, hits give low values 0.559 | locus YDR318W, strain mcm21, hits give low values 0.34 | locus YDR334W, strain swr1, hits give low values 0.298 | locus YDR335W, strain msn5, hits give low values 0.56 | locus YDR388W, hits give low values 0.149 | locus YDR392W, strain spt3, hits give low values 0.321 | locus YDR502C, strain sam2, hits give low values 0.391 | locus YEL003W, strain gim4, hits give low values 0.504 | locus YEL037C, strain rad23, hits give low values 0.552 | locus YEL061C, strain CIN8 (second series), hits give low values 0.694 | locus YEL061C, strain CIN8, hits give low values 0.39 | locus YER015W, strain faa2, hits give low values 0.39 | locus YER016W, strain bim1, hits give low values 0.675 | locus YER110C, hits give low values 0.412 | locus YER111C, strain swi4, hits give low values 0.566 | locus YER155C, strain BEM2 (second series), hits give low values 0.441 | locus YER155C, strain BEM2, hits give low values 0.276 | locus YER167W, strain BCK2, hits give low values 0.245 | locus YFR010W, strain ubp6, hits give low values 0.557 | locus YGL078C, strain dbp3, hits give low values 0.872 | locus YGL086W, strain mad1, hits give low values 0.291 | locus YGL167C, strain pmr1, hits give low values 0.554 | locus YGL173C, strain kem1, hits give low values 0.248 | locus YGL227W, strain vid30, hits give low values 0.777 | locus YGL240W, strain doc1, hits give low values 0.442 | locus YGL248W, strain PDE1, hits give low values 0.21 | locus YGL253W, strain hxk2, hits give low values 0.295 | locus YGR078C, strain PAC10, hits give low values 0.182 | locus YGR135W, strain pre9, hits give low values 0.394 | locus YGR252W, strain gcn5, hits give low values 0.456 | locus YHR013C, strain ard1, hits give low values 0.427 | locus YHR027C, strain rpn1, hits give low values 0.349 | locus YHR030C, strain SLT2, hits give low values 0.613 | locus YHR079C, strain IRE1 (second series), hits give low values 0.434 | locus YHR079C, strain IRE1, hits give low values 0.67 | locus YHR094C, strain hxt1, hits give low values 0.417 | locus YHR129C, strain ARP1, hits give low values 0.216 | locus YHR142W, strain chs7, hits give low values 0.339 | locus YHR200W, strain rpn10, hits give low values 0.488 | locus YIL066C, strain RNR3, hits give low values 0.174 | locus YIL073C, strain SPO22, hits give low values 0.221 | locus YIL125W, strain kgd1, hits give low values 0.864 | locus YIR030C, strain dcg1, hits give low values 0.466 | locus YJL092W, strain hpr5, hits give low values 0.665 | locus YJL095W, strain BCK1 (second series), hits give low values 0.22 | locus YJL095W, strain BCK1, hits give low values 0.0992 and 0.647 | locus YJL115W, strain asf1, hits give low values 0.644 | locus YJL129C, strain trk1, hits give low values 0.33 | locus YJL134W, strain LCB3, hits give low values 0.309 | locus YJL154C, strain vps35, hits give low values 0.718 | locus YJL164C, strain tpk1, hits give low values 0.414 | locus YJL166W, strain qcr8, hits give low values 0.446 | locus YJL168C, strain set2, hits give low values 0.52 | locus YJL187C, strain SWE1 (second series), hits give low values 0.192

Reference: PubChem BioAssay AID1159580 (chemical genetic matrix, 2015)
